These results are taken from ChEMBL document CHEMBL1961873, “Compounds: GSK PKIS; Assays: Nanosyn kinase panel” (2012).

Assay [1] concerns the target T1, Inhibitor of nuclear factor kappa-B kinase subunit epsilon (Homo sapiens) (UniProt Q14164).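 Also: reported values are averaged percent inhibition figures against human IKKε.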
T1 sequence (whole entry): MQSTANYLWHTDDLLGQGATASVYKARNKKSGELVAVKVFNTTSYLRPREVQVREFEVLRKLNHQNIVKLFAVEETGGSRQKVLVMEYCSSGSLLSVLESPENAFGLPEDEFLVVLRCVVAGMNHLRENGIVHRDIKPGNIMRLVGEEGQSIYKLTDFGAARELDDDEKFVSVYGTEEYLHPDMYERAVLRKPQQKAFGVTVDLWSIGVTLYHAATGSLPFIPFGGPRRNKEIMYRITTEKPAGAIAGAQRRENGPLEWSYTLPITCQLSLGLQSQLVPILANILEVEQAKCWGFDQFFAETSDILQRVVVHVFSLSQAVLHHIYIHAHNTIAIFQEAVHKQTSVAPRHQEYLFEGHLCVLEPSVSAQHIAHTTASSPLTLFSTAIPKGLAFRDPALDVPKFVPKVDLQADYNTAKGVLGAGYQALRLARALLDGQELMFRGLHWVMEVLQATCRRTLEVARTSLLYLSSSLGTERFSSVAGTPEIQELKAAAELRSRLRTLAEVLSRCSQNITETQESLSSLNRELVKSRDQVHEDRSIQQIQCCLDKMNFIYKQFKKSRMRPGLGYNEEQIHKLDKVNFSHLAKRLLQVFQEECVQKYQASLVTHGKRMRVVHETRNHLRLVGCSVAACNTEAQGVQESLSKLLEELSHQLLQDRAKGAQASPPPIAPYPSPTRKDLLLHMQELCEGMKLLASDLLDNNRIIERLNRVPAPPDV
To be noted: at 1 µM.

The target of assay [2] is T2, Serine/threonine-protein kinase Nek1 (Homo sapiens) (UniProt Q96PY6).
T2 sequence (whole entry): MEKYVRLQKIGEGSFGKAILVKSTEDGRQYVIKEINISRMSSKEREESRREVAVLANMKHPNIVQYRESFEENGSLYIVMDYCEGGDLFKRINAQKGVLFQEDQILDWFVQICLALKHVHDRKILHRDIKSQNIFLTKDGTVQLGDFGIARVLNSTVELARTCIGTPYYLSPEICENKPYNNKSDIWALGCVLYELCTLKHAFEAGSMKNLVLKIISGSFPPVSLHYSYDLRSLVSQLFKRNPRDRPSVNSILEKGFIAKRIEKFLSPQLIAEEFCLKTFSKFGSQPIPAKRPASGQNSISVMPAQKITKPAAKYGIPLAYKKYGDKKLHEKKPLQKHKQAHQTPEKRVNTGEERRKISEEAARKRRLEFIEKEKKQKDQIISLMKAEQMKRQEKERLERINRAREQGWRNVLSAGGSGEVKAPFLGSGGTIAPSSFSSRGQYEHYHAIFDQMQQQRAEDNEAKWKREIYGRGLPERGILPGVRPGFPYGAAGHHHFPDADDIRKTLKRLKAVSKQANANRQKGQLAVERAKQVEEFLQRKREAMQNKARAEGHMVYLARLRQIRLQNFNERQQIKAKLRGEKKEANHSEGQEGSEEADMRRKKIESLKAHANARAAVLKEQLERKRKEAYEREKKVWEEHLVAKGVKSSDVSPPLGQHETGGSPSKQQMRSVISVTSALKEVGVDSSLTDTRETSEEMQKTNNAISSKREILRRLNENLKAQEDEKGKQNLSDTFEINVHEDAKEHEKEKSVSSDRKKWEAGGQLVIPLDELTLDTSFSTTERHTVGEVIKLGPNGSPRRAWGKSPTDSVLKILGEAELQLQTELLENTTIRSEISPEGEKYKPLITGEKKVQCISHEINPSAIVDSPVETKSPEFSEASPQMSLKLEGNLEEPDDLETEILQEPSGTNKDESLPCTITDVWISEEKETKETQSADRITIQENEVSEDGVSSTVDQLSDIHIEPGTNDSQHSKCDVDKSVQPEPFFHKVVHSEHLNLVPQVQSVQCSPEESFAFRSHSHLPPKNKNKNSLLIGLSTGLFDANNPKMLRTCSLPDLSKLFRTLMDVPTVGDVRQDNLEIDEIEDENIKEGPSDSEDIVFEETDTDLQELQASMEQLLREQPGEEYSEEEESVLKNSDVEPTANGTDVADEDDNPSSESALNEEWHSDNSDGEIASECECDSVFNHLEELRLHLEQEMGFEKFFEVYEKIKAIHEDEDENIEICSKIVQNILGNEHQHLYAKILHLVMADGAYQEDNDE
Particulars: at 0.1 µM.

The target of assay [3] is T2, Serine/threonine-protein kinase Nek1 (Homo sapiens). To be noted: at 1 µM.
The target in assay [4] is T3, Serine/threonine-protein kinase Nek2 (Homo sapiens) (UniProt P51955).
T3 sequence (whole entry): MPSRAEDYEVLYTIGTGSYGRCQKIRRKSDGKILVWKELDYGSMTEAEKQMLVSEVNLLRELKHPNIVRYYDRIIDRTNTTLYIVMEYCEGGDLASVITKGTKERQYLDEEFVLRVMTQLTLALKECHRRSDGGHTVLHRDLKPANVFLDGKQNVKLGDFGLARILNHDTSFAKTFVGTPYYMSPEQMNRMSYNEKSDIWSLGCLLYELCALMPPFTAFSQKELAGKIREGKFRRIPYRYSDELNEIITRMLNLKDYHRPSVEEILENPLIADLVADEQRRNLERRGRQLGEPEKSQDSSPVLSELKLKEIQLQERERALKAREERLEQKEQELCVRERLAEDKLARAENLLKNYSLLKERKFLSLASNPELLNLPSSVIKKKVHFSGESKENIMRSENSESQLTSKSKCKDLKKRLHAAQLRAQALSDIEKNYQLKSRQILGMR
To be noted: at 0.1 µM.

For assay [5], the target named is T3, Serine/threonine-protein kinase Nek2 (Homo sapiens). To be noted: at 1 µM.
For assay [6], the target named is Serine/threonine-protein kinase Nek6 (Homo sapiens) (UniProt Q9HC98). To be noted: at 0.1 µM.
Serine/threonine-protein kinase Nek6 (Homo sapiens), sequence (Q9HC98 whole entry): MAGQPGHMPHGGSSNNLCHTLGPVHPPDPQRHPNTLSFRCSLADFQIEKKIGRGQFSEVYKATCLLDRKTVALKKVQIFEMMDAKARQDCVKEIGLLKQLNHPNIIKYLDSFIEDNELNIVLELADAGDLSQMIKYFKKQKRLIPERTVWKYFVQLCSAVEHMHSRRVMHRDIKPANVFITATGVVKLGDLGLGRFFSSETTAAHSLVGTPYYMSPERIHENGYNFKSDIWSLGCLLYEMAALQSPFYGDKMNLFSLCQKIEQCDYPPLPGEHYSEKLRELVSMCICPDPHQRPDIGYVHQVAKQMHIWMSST
Assay [7] has the same target. To be noted: at 1 µM.
Assay [8] deals with Serine/threonine-protein kinase Nek7 (Homo sapiens) (UniProt Q8TDX7). To be noted: at 0.1 µM.
Serine/threonine-protein kinase Nek7 (Homo sapiens), sequence (Q8TDX7 whole entry, looked up): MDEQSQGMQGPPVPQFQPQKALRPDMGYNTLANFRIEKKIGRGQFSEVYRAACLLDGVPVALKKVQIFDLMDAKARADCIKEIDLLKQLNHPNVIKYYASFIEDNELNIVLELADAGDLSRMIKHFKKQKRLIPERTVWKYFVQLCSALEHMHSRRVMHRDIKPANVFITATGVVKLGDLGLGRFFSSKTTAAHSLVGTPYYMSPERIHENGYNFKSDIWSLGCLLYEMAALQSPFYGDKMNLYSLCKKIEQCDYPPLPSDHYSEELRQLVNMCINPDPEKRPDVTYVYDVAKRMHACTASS
For assay [9] the target is unchanged. Particulars: at 1 µM.
The target in assay [10] is T4, Serine/threonine-protein kinase Nek9 (Homo sapiens) (UniProt Q8TD19).
T4 sequence (whole entry): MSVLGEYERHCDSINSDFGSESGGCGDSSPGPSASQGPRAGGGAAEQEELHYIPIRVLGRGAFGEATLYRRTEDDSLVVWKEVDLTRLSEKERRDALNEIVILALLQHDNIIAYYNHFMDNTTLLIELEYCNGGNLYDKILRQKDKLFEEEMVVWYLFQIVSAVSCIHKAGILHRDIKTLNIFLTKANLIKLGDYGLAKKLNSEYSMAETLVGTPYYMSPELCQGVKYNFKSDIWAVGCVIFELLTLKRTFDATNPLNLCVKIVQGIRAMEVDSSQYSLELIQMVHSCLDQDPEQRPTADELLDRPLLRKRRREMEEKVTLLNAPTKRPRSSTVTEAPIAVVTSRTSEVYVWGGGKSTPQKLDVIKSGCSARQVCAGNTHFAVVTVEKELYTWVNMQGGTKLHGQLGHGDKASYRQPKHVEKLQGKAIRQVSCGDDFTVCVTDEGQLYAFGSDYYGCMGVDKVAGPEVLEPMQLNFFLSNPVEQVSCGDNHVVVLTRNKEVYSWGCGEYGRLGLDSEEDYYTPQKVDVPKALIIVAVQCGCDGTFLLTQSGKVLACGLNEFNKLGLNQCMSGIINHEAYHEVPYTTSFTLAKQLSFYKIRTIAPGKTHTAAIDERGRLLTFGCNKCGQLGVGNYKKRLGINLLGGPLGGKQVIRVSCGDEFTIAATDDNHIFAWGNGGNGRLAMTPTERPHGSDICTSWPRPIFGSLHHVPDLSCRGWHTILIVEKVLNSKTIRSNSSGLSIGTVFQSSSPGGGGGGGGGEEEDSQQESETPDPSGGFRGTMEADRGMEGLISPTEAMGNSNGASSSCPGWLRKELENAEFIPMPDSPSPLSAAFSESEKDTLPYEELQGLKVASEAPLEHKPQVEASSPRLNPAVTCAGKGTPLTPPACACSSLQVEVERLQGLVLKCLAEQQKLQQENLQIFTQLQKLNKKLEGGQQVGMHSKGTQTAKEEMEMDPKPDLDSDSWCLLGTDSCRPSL
To be noted: at 0.1 µM.

Assay [11] has as its target T4, Serine/threonine-protein kinase Nek9 (Homo sapiens). To be noted: at 1 µM.
Assay [12] addresses Serine/threonine-protein kinase PLK1 (Homo sapiens) (UniProt P53350). To be noted: at 0.1 µM.
For assay [13] the target is unchanged. Particulars: at 1 µM.
Assay [14] addresses T5, Dual specificity protein kinase TTK (Homo sapiens) (UniProt P33981).
T5 sequence (whole entry): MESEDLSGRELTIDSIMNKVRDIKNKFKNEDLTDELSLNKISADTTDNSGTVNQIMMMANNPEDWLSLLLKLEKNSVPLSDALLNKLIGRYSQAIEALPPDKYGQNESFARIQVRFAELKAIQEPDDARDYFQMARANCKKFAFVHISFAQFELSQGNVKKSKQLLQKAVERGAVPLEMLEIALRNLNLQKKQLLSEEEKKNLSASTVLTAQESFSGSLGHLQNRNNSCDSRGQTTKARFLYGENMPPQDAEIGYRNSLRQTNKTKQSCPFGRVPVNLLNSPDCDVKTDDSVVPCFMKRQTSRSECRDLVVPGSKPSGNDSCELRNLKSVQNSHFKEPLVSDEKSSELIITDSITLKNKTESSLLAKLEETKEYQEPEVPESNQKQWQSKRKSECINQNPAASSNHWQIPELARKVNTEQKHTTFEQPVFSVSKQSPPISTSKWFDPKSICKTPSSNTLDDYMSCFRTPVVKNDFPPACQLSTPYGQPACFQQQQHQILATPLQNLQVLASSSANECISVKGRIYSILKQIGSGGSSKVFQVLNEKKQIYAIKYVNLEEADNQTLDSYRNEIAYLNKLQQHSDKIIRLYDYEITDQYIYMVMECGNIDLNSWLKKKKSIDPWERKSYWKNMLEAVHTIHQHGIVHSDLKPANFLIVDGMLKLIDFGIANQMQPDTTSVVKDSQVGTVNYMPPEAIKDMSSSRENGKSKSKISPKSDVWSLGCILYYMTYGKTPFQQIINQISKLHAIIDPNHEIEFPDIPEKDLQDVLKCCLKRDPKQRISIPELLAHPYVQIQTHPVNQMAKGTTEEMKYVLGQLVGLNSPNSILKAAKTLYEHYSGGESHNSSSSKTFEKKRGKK
To be noted: at 0.1 µM.

Assay [15] has as its system T6, Receptor-type tyrosine-protein kinase FLT3 (Homo sapiens), P36888 [D835Y].
T6 sequence (whole entry): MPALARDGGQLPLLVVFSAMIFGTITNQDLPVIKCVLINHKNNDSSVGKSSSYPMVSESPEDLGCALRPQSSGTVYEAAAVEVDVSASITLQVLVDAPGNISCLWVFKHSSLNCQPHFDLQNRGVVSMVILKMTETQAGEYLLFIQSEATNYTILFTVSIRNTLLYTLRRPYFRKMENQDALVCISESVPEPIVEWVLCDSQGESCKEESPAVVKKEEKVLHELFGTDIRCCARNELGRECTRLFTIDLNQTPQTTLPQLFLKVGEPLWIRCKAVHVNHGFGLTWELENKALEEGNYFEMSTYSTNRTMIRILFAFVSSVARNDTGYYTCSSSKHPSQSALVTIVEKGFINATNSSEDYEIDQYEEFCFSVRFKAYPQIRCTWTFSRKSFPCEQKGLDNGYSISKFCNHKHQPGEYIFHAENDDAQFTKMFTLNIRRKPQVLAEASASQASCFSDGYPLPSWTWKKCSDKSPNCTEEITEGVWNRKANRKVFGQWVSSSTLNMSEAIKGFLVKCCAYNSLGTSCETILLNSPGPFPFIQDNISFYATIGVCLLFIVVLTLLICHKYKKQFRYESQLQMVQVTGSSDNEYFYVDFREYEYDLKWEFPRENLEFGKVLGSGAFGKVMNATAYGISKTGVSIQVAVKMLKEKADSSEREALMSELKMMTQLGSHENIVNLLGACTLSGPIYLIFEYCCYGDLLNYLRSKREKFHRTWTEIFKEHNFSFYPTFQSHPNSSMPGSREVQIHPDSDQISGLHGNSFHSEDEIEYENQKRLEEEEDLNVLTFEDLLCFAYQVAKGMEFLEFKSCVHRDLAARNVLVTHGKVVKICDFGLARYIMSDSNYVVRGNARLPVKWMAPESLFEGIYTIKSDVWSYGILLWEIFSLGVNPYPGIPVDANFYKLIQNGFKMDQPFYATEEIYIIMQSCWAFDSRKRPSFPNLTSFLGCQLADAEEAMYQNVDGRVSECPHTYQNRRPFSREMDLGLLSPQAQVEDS
Particulars: at 1 µM.

Assay [16] addresses Vascular endothelial growth factor receptor 3 (Homo sapiens) (UniProt P35916). Particulars: at 0.1 µM.
Assay [17] has the same target. To be noted: at 1 µM.
In assay [18] the target is Macrophage colony-stimulating factor 1 receptor (Homo sapiens) (UniProt P07333). Particulars: at 0.1 µM.
Macrophage colony-stimulating factor 1 receptor (Homo sapiens), sequence (P07333 whole entry): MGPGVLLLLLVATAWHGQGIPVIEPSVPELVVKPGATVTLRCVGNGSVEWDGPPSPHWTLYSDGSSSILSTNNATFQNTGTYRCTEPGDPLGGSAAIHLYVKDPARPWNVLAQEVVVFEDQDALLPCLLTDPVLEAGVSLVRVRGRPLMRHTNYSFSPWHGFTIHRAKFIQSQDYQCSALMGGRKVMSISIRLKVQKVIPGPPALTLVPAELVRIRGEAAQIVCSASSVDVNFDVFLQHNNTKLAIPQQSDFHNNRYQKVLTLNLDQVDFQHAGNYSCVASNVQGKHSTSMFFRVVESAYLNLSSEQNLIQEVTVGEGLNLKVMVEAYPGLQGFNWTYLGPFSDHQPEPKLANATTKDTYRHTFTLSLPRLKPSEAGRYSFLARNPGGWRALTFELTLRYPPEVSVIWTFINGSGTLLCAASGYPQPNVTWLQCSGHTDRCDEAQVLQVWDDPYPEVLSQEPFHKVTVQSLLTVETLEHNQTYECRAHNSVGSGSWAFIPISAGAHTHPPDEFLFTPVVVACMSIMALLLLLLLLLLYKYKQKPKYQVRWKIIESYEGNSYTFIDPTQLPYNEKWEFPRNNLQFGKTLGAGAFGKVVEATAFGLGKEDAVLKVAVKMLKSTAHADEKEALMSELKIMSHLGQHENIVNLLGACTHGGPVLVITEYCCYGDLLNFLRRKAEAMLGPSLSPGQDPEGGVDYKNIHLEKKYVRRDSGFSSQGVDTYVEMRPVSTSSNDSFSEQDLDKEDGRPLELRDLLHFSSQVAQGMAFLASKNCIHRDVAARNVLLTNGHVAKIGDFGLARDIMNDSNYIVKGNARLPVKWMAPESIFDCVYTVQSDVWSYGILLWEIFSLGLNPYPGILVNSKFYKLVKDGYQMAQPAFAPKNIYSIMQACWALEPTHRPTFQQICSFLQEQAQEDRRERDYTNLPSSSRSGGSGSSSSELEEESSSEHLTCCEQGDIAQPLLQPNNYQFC
The target is the same in assay [19]. Particulars: at 1 µM.
In assay [20] the target is Tyrosine-protein kinase Fyn (Homo sapiens) (UniProt P06241). Particulars: at 0.1 µM.
Tyrosine-protein kinase Fyn (Homo sapiens), sequence (P06241 2-537 limits assumed): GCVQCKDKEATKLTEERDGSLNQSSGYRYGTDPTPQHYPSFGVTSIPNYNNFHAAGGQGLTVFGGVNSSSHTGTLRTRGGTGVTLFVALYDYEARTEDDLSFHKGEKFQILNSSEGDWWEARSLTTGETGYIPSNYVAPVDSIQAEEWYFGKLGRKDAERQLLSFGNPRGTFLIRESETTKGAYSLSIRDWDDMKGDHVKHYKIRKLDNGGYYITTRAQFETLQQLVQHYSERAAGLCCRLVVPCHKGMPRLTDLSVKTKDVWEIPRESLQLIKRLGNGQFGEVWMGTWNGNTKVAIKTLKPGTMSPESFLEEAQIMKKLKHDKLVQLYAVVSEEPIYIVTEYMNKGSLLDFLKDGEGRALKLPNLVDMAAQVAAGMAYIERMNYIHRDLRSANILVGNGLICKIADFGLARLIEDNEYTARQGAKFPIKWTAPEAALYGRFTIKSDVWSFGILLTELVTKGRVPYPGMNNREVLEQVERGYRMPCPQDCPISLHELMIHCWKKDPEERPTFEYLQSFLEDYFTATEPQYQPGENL

Each structure is given as a SMILES string.

Vascular endothelial growth factor receptor 3 (Homo sapiens), sequence (P35916 whole entry): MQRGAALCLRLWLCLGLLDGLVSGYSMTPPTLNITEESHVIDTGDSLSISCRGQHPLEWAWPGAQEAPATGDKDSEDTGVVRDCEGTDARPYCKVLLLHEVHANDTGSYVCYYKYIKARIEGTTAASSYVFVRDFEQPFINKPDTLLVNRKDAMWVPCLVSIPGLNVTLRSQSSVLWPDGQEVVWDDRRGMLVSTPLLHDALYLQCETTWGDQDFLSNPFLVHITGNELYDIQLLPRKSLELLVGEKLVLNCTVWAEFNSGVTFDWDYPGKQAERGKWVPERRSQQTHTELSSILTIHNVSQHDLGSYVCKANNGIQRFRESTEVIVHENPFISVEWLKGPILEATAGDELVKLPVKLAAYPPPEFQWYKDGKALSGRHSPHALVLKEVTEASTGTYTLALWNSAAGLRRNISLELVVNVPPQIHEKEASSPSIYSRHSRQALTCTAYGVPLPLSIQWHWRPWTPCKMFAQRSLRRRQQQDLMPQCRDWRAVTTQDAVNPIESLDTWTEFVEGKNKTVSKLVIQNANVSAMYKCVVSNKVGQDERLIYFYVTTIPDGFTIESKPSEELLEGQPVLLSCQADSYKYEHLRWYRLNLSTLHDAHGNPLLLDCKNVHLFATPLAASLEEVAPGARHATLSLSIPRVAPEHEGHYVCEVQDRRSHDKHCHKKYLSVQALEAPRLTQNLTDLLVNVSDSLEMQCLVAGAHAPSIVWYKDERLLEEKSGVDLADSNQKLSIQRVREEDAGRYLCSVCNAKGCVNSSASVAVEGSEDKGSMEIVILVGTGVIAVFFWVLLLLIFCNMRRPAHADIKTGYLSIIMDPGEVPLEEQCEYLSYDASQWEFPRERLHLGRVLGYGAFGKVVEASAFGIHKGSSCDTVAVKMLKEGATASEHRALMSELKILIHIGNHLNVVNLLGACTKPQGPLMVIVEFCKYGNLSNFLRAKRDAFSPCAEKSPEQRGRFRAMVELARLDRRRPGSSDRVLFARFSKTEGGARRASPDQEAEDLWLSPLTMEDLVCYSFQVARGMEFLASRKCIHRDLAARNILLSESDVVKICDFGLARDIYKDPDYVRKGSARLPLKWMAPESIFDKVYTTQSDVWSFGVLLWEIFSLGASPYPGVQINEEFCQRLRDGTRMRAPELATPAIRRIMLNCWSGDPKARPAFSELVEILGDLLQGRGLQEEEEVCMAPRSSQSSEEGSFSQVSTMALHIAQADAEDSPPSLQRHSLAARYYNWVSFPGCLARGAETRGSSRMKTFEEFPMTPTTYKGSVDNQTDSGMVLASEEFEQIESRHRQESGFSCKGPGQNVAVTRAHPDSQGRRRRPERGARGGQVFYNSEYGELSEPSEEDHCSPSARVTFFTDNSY
Serine/threonine-protein kinase PLK1 (Homo sapiens), sequence (P53350 whole entry): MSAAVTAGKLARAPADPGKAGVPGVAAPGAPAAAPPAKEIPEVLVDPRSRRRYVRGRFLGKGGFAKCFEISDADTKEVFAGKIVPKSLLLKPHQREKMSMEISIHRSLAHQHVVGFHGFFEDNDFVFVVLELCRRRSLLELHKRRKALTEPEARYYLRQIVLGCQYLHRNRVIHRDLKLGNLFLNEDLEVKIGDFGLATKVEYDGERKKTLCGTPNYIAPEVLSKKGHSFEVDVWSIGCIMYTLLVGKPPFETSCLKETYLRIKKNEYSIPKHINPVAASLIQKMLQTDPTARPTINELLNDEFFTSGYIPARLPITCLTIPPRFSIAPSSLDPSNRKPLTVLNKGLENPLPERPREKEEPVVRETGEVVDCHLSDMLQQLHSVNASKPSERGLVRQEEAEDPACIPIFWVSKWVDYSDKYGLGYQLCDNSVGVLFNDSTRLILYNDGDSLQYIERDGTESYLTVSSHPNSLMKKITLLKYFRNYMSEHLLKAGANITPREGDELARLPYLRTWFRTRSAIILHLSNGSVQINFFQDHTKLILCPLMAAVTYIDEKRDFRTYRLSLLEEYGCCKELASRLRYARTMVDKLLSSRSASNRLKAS

As usually defined, the inhibition is the drop in the measured response relative to a control, in per cent. Take `Nc1nccc(-c2c(-c3ccc(F)cc3)ncn2CCCN2CCOCC2)n1`: the inhibition was 5.9% in [1]; 2.11% in assay [2]; 3.63% in assay [3]; 4.66% in [4]; 5.54% in assay [5]; 3.27% in assay [6]. Further, the inhibition was found to be 0.28% in [7]; 5.79% in assay [8]; 4.4% in assay [9]; 9.19% in assay [10]; 15.2% in [11]; 2.14% in assay [12]. For the same molecule, the inhibition was 4.49% in assay [13]; 10.5% in assay [14]; -6.25% in [15]; 15.4% in [16]; 17% in assay [17]; 2.72% in [18]. Further, the inhibition in assay [19] turned out to be 1.51%; in assay [20] it was 0.86%.
